# Measurements: the supplement of paper PMC10338343
# ± gives the standard deviation.
# Legend:
# [1] = system: MILI (PIWIL2) piRISC loaded with L1MC piRNA (26 nt); assay: pre-steady-state target cleavage rate (min^-1); guide: L1MC piRNA 5'p-UAACUAAAUACUAUGCAAGCUGUAGG; higher = faster piRNA-guided slicing of the target; conditions: auxiliary factor: 500 nM mouse GTSF1
# Summary of the method: (§1)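 With or without 500 nM GTSF1 partner protein, 1 nM active affinity-purified piRISC carrying one synthetic guide was mixed with 0.1 nM transcribed, DNA-blocked target RNA library in HEPES–potassium acetate buffer at 33 °C for 0–8 or 0–960 min. Uncleaved targets were sequenced and normalised to depth and to weakly complementary targets, three trials were pooled, and k3 was capped at 0.0001 min^-1. The pre-steady-state cleavage rate came from a burst-and-steady-state fit.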
# [2] = system: EfPiwi piRISC loaded with L1MC piRNA (26 nt); assay: pre-steady-state target cleavage rate (min^-1); auxiliary factor: 500 nM Ephydatia muelleri Gtsf1; guide: L1MC piRNA 5'p-UAACUAAAUACUAUGCAAGCUGUAGG; MIWI and MILI are mouse PIWI proteins and EfPiwi is from a freshwater sponge; tags in brackets are library labels; higher = faster piRNA-guided slicing of the target
# Summary of the method: as §1
Sequence,pre-steady-state target cleavage rate [1],pre-steady-state target cleavage rate [2]
UCCUGCUACAGCUAGCAUAGUAUUUAGUAA,0.212 ± 0.019,0.00623 ± 0.002
UCCUGCUACAGCUUGCAUAGUAUUAAGAUA,0.019 ± 0.0078,0.00501 ± 0.0016
UCCUCCUACAGCUUGCAUAGUAUAUACUUA,0.0976 ± 0.028,0.00304 ± 0.0025
UCCUGGAACAGCUUGCAUACUAUUUAGUAA,0.0934 ± 0.025,0.00398 ± 0.0022
UCCUGGAUGAGCUAGCAUAGAAUUUAGUUA,0.0337 ± 0.011,0.00286 ± 0.0026
UCCUGCUACAGCUUGCUUAGUAUUUUGUUA,0.156 ± 0.027,0.0127 ± 0.004
UCCUGGAACAGCUUGCAUACUAUUUUGUUA,0.0261 ± 0.0092,0.00252 ± 0.0023
UCCUGGAACAGCUUGCAUAGUAUUUUGUUA,0.154 ± 0.029,0.00368 ± 0.0018
UCCUGGUACAGCUUGCAUAGUAUUUAGCUUA,0.204 ± 0.041,0.00493 ± 0.0023
UCCUCCUUGUGCUUGCAUAGUAUUUAGAAA,0.0325 ± 0.0085,0.00387 ± 0.0022
UCCUGGAUGAGCUUGCAUAGUAUUUCGUUA,0.0995 ± 0.028,0.00352 ± 0.0019
UCCUGGAACAGCUUGGAUAGUAUUUAGAAA,0.0385 ± 0.012,0.00373 ± 0.0019
UCCUGCUACAGCUUGCAUAGUAUUGAGUUA,0.114 ± 0.027,0.00424 ± 0.0019
UCCUCCUACAGCUUGCAUAGUAUAUAGAUA,0.0715 ± 0.018,0.0051 ± 0.0025
UCCUGCUACAGCUUGGAUAGAAUUUAGUUA,0.0646 ± 0.014,0.0053 ± 0.0018
UCCUGGAUCAGGUUGCAUAGUAUUUAGAUA,0.1 ± 0.023,0.00381 ± 0.0026
UCCUGGAUCACCUUGCAUAGUAUUUAGAUA,0.111 ± 0.025,0.00551 ± 0.005
UCCUGCUACAGCUUCCAUAGUAUAUAGUUA,,0.00251 ± 0.0024
UCCUGGUACAGCUUGCAUAGUAUAUAGUAA,0.173 ± 0.034,0.00335 ± 0.0022
UCCUGGAUCAGCUUGCCAUAGUAUUUAGUUA,0.0992 ± 0.014,0.00658 ± 0.0025
UCCUGCUACAGCUUGCAUAGUAUAAAGUAA,0.0784 ± 0.021,0.00224 ± 0.0017
UCCUCCUACAGCUUGCAUAGUUUUUAGAAA,0.0703 ± 0.019,0.00527 ± 0.0024

Sequence,pre-steady-state target cleavage rate [1],pre-steady-state target cleavage rate [2]
UCCUGGAUCAGCUUGCAUAGUUUUUAGUAA,,0.00477 ± 0.0025
UCCUGGAAGUCCUUGCAUAGUAUUUAGAAA,0.151 ± 0.03,0.00315 ± 0.0023
UCCUGCUACAGCUAGCAUAGAAUUUAGUUA,0.0821 ± 0.018,0.00327 ± 0.0022
UCCUGCUACACCUUGCAUACUAUUUAGUUA,,0.00403 ± 0.0024
UCCUCCUACAGCUUCCAUAGUAUUUAGAUA,,0.00393 ± 0.0021
UCCUGGAUGUCGAACGUUACUAUUUAGUUA,,< 0.0001
UCCUGCUACAGCUUCCAUAGUAUUUAGAUA,,0.00303 ± 0.00093
UCCUGGAUGUCGAACCAUAGUAUUUCGUUA,,< 0.0001
UCCUGCUACAGCUUCCAUAGUAUUUACAAA,,0.00279 ± 0.0021
UCCUGGAUGUCGAACCAUAGUAAUUAGUUA,,< 0.0001
UCCUCCUUGAGCUUGCAUAGUAUUUACAAA,,0.00316 ± 0.0022
UCCUGGUACAGCUUGCGAUAGUAUUUAGUUA,,0.00543 ± 0.0019
UCCUGCUACAGCUUGCAUAGUAUAUAGAUA,,0.00352 ± 0.0017
UCCUGGAUGAUGCUUGCAUAGUAUUUAGUUA,,0.0738 ± 0.022
UCCUCCAACAGCUUGCAUAGUAUUAAGUUA,,0.00502 ± 0.002
UCCUGGAUGAGCUUGCACAGUAUUUAGUUA,,0.0152 ± 0.0046
UCCUGGAUGAGCUUGCAUAGUAUUUAGCUUA,,0.00409 ± 0.0018
UCCUCCUUCAGCUAGCAUAGUAUUUAGUUA,,0.0131 ± 0.0046
UCCUCGUACAGCUUGCAUAGUAUAUAGUUA,,0.0103 ± 0.0042
UCCUGGAUGUGCUUGCAUUCAUAAAUCAAA [g13:g20:cont:t1A],,< 0.0001
UCCUGCUACUCGUUGCAUAGUAUUUAGUUA,,0.00936 ± 0.0038
UCCUGGAUGAGCUUGCAUAGUAUUGAGUUA,,0.00461 ± 0.0019

Sequence,pre-steady-state target cleavage rate [1],pre-steady-state target cleavage rate [2]
UCCUGGAACAGUCUUGCAUAGUAUUUAGUUA,,0.00822 ± 0.0027
UCCUCCUACUGCAUGCAUAGUAUUUAGUUA,,0.0706 ± 0.019
UCCUGGAACAGCUUGCAUAGUAUUUACUUA,,0.00514 ± 0.0038
UCCUCCUACAGCUUGCAUAGUAUAUAGAAA,,0.00329 ± 0.0015
UCCUGGAUGUCGAACGUAUCUAUUAUAGUUA,,< 0.0001
UCCUCCUACAGGAUGCAUAGUAUUUAGUUA,,0.0467 ± 0.011
UCCUGGUACAGCUUGCAUAGUAUUAAGAUA,,0.0058 ± 0.0028
UCCUGGAUGAGCCUUGCAUAGUAUUUAGUUA,,0.00885 ± 0.0032
UCCUGGUACAGCUUACAUAGUAUUUAGUUA,,0.0283 ± 0.0076
UCCUCCUACAGCUUCCAUAGUAUUUAGAAA,,0.00369 ± 0.0018
UCCUCCUACAGCUUGCGAUAGUAUUUAGUUA,,0.00839 ± 0.0023
UCCUGGAUGUCGAACCAUAGUAUUUGUUA,,< 0.0001
UCCUGGAUGUCGAACCAUAGUUUUAGUUA,,< 0.0001
UCCUGCUACUGCUUGCAUAGUAUUUAGUUA,,0.00883 ± 0.003
UCCUGGAUGUCGAACGUAUCUAGUUUAGUUA,,< 0.0001
UCCUGGAGCAGCUUGCAUAGUAUUUAGUUA,,0.101 ± 0.024
UCCUGGAACAGCUUGCUUACUAUUUAGUUA,,0.00758 ± 0.0029
UCCUGGAUGUCGAACGUUAGAUUUAGUUA,,< 0.0001
UCCUGGAUCAGCUUCCAUAGUAUUUAGAUA,,0.00231 ± 0.0018
UCCUGCUACAGCUACCAUAGUAUUUAGUUA,,0.00308 ± 0.0021
UCCUCCAACAGCUUGGAUAGUAUUUAGUUA,,0.0467 ± 0.011
